Activity calls are given as the source filed them. Unless noted, how the calls were made is not given here.

The subject of assay [1] is Wnt5a (protein binding on small-molecule microarray). The assay is described as follows: Wnt5a binders on small-molecule microarray, primary screen, biophysical, 635/667 nm fluorescence (AID 1142).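 Further: fluorescence read at 667 nm with signal to noise per printed feature.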 Conditions: 635 nm fluorescence, higher = more signal.
A short description of assay [2]: cell viability in Huh7 cells, primary screen, cytotoxicity control for HCV replication inhibitor project, CellTiter-Glo luminescence, basal, 48 h (AID 1143).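 Further: Huh7 hepatoma cells carrying a hepatitis C replication reporter with no stimulus; test concentration not given here.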 Conditions: Huh7 HCV replicon, higher = more signal, called active from +8 up or from −8 down. (ATP-based viability assays read luminescence as a measure of living cells.)
Assay [3] is described as follows: P. aeruginosa biofilm formation inhibitors, primary screen, PAO1 strain, BacTiter-Glo luminescence, LB-PBS (AID 1144). Conditions: 12 h, higher = more signal.
A short description of assay [4]: CREB reporter modulators without forskolin, primary screen, cell-based, PC12, CRE-LacZ reporter, unstimulated (AID 1145). Conditions: no forskolin, luminescence, 4.5 h, higher = more signal, called active from +8 up or from −8 down.
The nature of assay [5]: CREB reporter modulators under forskolin, primary screen, cell-based, PC12, CRE-LacZ reporter, forskolin-stimulated (AID 1146).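 Further: PC12 cells with 6xCRE LacZ reporter stimulated by forskolin 10 µM; beta-galactosidase reporter signal reflecting CREB driven transcription.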 The note with it: luminescence, 4.5 h, higher = more signal, called active from +8 up or from −8 down.
Assay [6] concerns the target Streptavidin (Streptomyces avidinii) (UniProt P22629). The assay is described as follows: streptavidin binders on small-molecule microarray, primary screen, artefact control for SMM compound annotation, biophysical, 635/667 nm fluorescence (AID 1147).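 Further: signal reflects streptavidin binding to arrayed compounds as a control protein.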 The note with it: streptavidin binding, higher = more signal.
Assay [7] is described as follows: small-molecule binders of probe aInhba, primary screen, biochemical, small-molecule microarray, 635/667 nm fluorescence (AID 1148).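 Further: score merges 667nm spot fluorescence with signal-to-noise for antibody binding to printed compounds.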 The note with it: higher = more signal.
Assay [8] has as its target Torsin-1A (Homo sapiens) (UniProt O14656). Description: torsin A binders from cell lysate, primary screen, small-molecule microarray, wild-type, 635/667 nm (AID 1149). Conditions: COS7 hTOR1A-WT lysate, 635 nm fluorescence, higher = more signal.
The target is the same in assay [9]. The assay is described as follows: small-molecule binders of mutant TOR1A in lysate, primary screen, cell lysate, small-molecule microarray, COS7 lysate, 635/667 nm fluorescence (AID 1150).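 Further: score pools 667 nm emission and signal to noise measuring lysate protein binding.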 The note with it: COS7 hTOR1A mutant lysate, 635 nm fluorescence, higher = more signal.
Assay [10] concerns Sonic hedgehog protein (Shh). The assay is described as follows: small-molecule binders of Shh protein, primary screen, biochemical, small-molecule microarray, 635/667 nm fluorescence (AID 1151).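 Further: Shh protein binding to compounds spotted on small-molecule microarray slides; score combines spot fluorescence intensity with signal-to-noise across triplicate slides.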 The note with it: small-molecule microarray binding, 635 nm fluorescence; higher = more signal.
Assay [11] can be described thus: E. coli DRC41 culture turbidity changes, primary screen, E. coli filamentation inducer project, strain DRC41, OD650, 48 h (AID 1152).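 Further: E. coli MC1000 strain DRC41 lacking acrAB efflux pump and sulA.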 Conditions: E. coli DRC41 (acrAB sulA), higher = more signal, called active from +8 up or from −8 down.
Assay [12] is described as follows: small-molecule binders of probe aLefty1, primary screen, biochemical, small-molecule microarray, 635/667 nm fluorescence (AID 1153).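 Further: score merges spot fluorescence with signal-to-noise ratio from the scanned slide images.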 Conditions: higher = more signal.
The nature of assay [13]: PSAC antagonists in infected red cells, primary screen, cell-based, P. falciparum Indochina, OD700, 1 h (AID 1154). The note with it: P. falciparum Indochina infected RBC osmotic lysis, higher = more signal, called active from +8 up or from −8 down.
Assay [14] in a line: PSAC antagonists in infected red cells, primary screen, cell-based, P. falciparum Indochina, OD700, 2 h (AID 1155).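 Further: lysis reports solute entry through the parasite surface anion channel PSAC; channel blockers reduce lysis of infected cells.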 Conditions: P. falciparum Indochina infected erythrocytes, osmotic lysis OD700; higher = more signal, called active from +8 up or from −8 down.
Assay [15] is described as follows: osmotic lysis modulators in infected erythrocytes, primary screen, PSAC antagonist project, cell-based, P. falciparum Indochina, OD700, 3 h (AID 1156). The note with it: higher = more signal, called active from +8 up or from −8 down.
A short description of assay [16]: PSAC antagonists in infected red cells, primary screen, cell-based, P. falciparum Indochina, OD700, 18 h (AID 1157). Conditions: P. falciparum Indochina infected erythrocytes, osmotic lysis OD700, 18 h; higher = more signal, called active from +8 up or from −8 down.
Assay [17] is described as follows: modulators of S6 phosphorylation in cells, primary screen, cell-based, A549, cytoblot, luminescence, serum-stimulated (AID 1158).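 Further: serum-stimulated A549 lung adenocarcinoma cells; signal is phosphorylated S6 detected by cytoblot immunostaining with HRP secondary.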 The note with it: A549 phospho-S6 cytoblot, 5 h, higher = more signal.
Assay [18] concerns the target NADPH oxidase 2 (Homo sapiens) (UniProt P04839). Description: NOX2-dependent H2O2 signal modulators, primary screen, NOX inhibitor project, cell-based, HEK293-NOX2, PMA-stimulated, Amplex Red fluorescence (AID 1159). Further: test concentration not given here. The note with it: 45 min, higher = more signal, called active from +8 up or from −8 down.
Assay [19] addresses NADPH oxidase 4 (Homo sapiens) (UniProt Q9NPH5). The assay is described as follows: NOX4-dependent H2O2 signal modulators, primary screen, NOX inhibitor project, cell-based, HEK293-NOX4, tetracycline-induced, Amplex Red fluorescence (AID 1160). Conditions: 45 min, higher = more signal, called active from +8 up or from −8 down.
For assay [20], the target named is NADPH oxidase 5 (Homo sapiens) (UniProt Q96PH1). The assay is described as follows: NOX5-dependent H2O2 signal modulators, primary screen, NOX inhibitor project, cell-based, HEK293-NOX5, Amplex Red fluorescence (AID 1161). Conditions: HEK293-NOX5, ionomycin, 45 min, higher = more signal.
Chain of NADPH oxidase 5 (Homo sapiens) (Q96PH1 whole entry, looked up): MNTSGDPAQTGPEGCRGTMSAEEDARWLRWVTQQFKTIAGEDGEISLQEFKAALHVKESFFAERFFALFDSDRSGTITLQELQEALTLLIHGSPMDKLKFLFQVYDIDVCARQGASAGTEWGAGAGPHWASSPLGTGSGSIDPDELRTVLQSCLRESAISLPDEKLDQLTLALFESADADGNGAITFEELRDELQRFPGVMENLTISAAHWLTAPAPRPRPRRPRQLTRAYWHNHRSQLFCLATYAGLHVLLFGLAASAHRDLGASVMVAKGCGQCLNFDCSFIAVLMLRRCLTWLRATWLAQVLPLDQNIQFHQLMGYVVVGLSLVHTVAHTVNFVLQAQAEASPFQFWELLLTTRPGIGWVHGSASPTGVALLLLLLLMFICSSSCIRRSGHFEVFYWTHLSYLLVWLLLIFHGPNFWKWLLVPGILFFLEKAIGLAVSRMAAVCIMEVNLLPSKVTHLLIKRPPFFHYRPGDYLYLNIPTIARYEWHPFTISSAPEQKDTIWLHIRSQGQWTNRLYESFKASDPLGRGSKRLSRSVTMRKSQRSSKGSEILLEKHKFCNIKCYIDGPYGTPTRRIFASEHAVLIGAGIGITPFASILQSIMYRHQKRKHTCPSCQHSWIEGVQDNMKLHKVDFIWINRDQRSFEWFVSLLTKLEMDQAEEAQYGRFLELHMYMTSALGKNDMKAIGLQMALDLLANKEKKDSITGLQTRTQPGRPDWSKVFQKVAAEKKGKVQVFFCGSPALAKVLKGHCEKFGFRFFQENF

Chain of Torsin-1A (Homo sapiens) (O14656 whole entry, looked up): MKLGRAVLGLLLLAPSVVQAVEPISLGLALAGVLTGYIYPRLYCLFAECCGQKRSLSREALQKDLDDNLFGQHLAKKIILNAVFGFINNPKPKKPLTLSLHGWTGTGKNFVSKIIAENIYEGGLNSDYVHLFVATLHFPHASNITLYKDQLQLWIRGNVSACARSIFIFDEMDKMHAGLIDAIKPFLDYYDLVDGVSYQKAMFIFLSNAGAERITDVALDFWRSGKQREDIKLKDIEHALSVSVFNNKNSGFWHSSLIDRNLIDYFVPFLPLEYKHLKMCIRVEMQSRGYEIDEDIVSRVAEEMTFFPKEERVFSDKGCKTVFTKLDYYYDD
Chain of Streptavidin (Streptomyces avidinii) (P22629 whole entry, looked up): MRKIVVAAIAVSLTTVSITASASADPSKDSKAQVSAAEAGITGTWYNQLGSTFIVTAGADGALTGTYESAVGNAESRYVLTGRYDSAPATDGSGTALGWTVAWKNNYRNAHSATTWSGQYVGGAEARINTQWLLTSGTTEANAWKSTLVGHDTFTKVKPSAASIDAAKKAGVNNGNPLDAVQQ
Chain of NADPH oxidase 4 (Homo sapiens) (Q9NPH5 whole entry, looked up): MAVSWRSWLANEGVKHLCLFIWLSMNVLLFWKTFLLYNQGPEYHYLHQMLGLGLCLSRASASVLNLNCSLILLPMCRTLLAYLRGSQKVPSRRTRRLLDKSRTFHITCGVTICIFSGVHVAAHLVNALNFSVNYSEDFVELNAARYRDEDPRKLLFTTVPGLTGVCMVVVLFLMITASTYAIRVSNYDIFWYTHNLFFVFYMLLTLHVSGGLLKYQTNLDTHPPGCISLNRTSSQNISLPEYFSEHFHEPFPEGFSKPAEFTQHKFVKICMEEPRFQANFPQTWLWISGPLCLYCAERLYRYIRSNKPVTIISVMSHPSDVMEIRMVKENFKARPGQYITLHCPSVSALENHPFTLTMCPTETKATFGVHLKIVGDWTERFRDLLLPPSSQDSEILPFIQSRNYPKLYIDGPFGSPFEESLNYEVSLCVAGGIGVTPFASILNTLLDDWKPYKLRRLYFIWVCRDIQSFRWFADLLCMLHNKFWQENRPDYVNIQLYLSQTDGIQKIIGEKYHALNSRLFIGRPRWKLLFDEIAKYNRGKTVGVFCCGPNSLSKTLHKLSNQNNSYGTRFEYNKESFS
Chain of NADPH oxidase 2 (Homo sapiens) (P04839 whole entry, looked up): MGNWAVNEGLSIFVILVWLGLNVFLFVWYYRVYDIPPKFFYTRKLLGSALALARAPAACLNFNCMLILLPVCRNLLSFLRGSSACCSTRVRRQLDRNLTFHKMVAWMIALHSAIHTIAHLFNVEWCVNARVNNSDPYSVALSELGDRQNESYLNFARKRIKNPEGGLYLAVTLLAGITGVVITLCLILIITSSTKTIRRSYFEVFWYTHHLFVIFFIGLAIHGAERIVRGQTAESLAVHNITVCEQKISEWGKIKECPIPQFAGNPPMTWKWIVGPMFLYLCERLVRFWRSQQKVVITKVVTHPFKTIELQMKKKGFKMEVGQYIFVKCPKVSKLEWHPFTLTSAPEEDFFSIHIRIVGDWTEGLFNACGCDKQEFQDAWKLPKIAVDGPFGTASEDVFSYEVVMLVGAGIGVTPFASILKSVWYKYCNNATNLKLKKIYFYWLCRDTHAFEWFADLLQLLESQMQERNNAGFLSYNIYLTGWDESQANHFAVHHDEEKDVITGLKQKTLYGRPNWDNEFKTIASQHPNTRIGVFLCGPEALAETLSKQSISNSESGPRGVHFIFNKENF

Consider `COc1ccc([Si](C)(C)[C@H]2[C@H](CC(=O)N(CCO)Cc3ccccc3)O[C@@]3(C(=O)N(Cc4ccc(N5C(=O)c6cccc7cccc5c67)cc4)c4ccccc43)[C@@H]2C)cc1`, for which the composite z-score was 0.954 in [1]; 0.555 in [6]; 0.545 in [7]; -0.237 in the assay with Torsin-1A (Homo sapiens) [8]; 0.454 in the assay with Torsin-1A (Homo sapiens) [9]; 2.17 in assay [10]. In assay [12], this molecule registered a composite z-score of 0.542. In addition, the z-score is -4.47 (inactive) in [2]; 0.278 (inactive) in [3]; 0.353 (inactive) in assay [4]; -0.429 (inactive) in [5]; -0.263 (inactive) in assay [11]; 15.2 (active) in assay [13]. The z-score in [14] is 3.52 (inactive); in assay [15] it was 1.24 (inactive); in [16] it was 1.48 (inactive); in assay [17], 0.294; in assay [18], 1.52 (inactive); in assay [19], 0.695 (inactive). For the same molecule, in assay [20], the z-score was 2.88.

As to `O=C1N(Cc2ccccc2)Cc2ccccc2C[C@@]12COC(c1ccc(OCCCO)cc1)=N2`, the composite z-score in [1] was 0.165; in [6] it was -0.0644; in assay [7], 0.108; with Torsin-1A (Homo sapiens) [8] it was 0.356; with Torsin-1A (Homo sapiens) [9], 0.695; in assay [10] it was 0.0301. This molecule had a composite z-score in assay [12] of 0.179. Moreover, the z-score in [2] is -5.94 (inactive); in assay [3], 1.31 (inactive); in assay [4], 1.45 (inactive); in assay [5], -2.33 (inactive); in assay [11] it was -0.595 (inactive); in assay [13], 20.3 (active). Besides, the z-score in assay [14] is 4.93 (inactive); in assay [15] it was 3.72 (inactive); in [16], 1.48 (inactive); in [17], -0.087; in assay [18], -5.75 (inactive); in assay [19], -0.977 (inactive). Further, the z-score in [20] was -1.8.

For `COCCOC(=O)N1C(=O)[C@@]2(c3cc(C#CC4=CCCCC4)ccc31)[C@H](c1ccc(O)cc1)N1[C@H](c3ccccc3)[C@H](c3ccccc3)OC(=O)[C@H]1[C@@H]2C(=O)N1CCc2cc(OC)c(OC)cc2C1`, the composite z-score was -0.0266 in assay [1]; 0.112 in assay [6]; 0.103 in assay [7]; 0.175 with Torsin-1A (Homo sapiens) [8]; 0.893 with Torsin-1A (Homo sapiens) [9]; 0.514 in assay [10]. This molecule gave a composite z-score in [12] of 0.0355. The z-score in assay [2] was -0.713 (inactive); in assay [3], 0.315 (inactive); in assay [4], -0.375 (inactive); in assay [5], 0.109 (inactive); in assay [11], -0.164 (inactive); in assay [13], 0.751 (inactive). In addition, the z-score was 0.394 (inactive) in assay [14]; -6.44 (inactive) in assay [15]; 0.0991 (inactive) in assay [16]; -0.294 in [17]; 1.48 (inactive) in assay [18]; 1.04 (inactive) in assay [19]. This molecule registered a z-score in [20] of 1.03.

On to `COCCOC(=O)N1C(=O)[C@@]2(c3cc(C#CCC(C(=O)OC)C(=O)OC)ccc31)[C@H](c1ccc(O)cc1)N1[C@H](c3ccccc3)[C@H](c3ccccc3)OC(=O)[C@H]1[C@@H]2C(=O)N1CCc2cc(OC)c(OC)cc2C1`, for which the composite z-score in assay [1] was 0.227; in assay [6], -0.341; in assay [7], 0.0714; in the assay with Torsin-1A (Homo sapiens) [8], 0.0553; in the assay with Torsin-1A (Homo sapiens) [9], 0.391; in assay [10], 1.31. In assay [12], this molecule registered a composite z-score of -0.149. In addition, the z-score in [2] is -0.233 (inactive); in assay [3] it was 0.12 (inactive); in [4], 0.0384 (inactive); in assay [5], 0.118 (inactive); in [11], 0.904 (inactive); in assay [13], 0.442 (inactive). Moreover, the z-score in assay [14] was 0.0876 (inactive); in [15], 0.328 (inactive); in assay [16] it was 0.394 (inactive); in assay [17] it was 0.161; in assay [18] it was 1.94 (inactive); in [19], 0.336 (inactive). The same molecule came in with a z-score in [20] of 1.23.

On to `COC(=O)[C@@]1(Cc2ccc(OC)cc2)[C@@H]2[C@@H](CC(=O)[C@H]2CC(=O)C(=O)N(C)C)CN1C(=O)c1ccccc1`, for which the composite z-score was 2.06 in assay [1]; 1.79 in assay [6]; 1.83 in assay [7]; -0.0909 with Torsin-1A (Homo sapiens) [8]; 0.452 with Torsin-1A (Homo sapiens) [9]; 0.326 in assay [10]. In assay [12], the composite z-score amounted to 2.12. Besides, the z-score in assay [2] was -3.89 (inactive); in [3], 0.327 (inactive); in assay [4], 0.39 (inactive); in assay [5] it was 0.247 (inactive); in assay [11], -0.715 (inactive); in [13], 2.94 (inactive). The z-score in assay [14] is 1.08 (inactive); in assay [15], 0.63 (inactive); in assay [16], 1.45 (inactive); in [17], 0.58; in [18], 0.337 (inactive); in [19], 0.898 (inactive). In [20], the z-score came to 0.427.

The values are drawn from PubChem BioAssay.
